PMC5540273 (PLoS ONE, 2017)

Tested on: ZAP70
Details: concentration: 1 μM, replicates: in singlicate; n = 1
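Note: KINOMEscan kinase panel screen.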

Row | SMILES | %Inh [%]
1 | O=C(O)C(F)(F)F.O=C(O)C(F)(F)F.O=c1[nH]ccc2nc(N[C@@H]3CCCNC3)nc(Nc3ccc(S(=O)(=O)N4CCOCC4)cc3)c12 [GSK2177277] | 71
2 | COC(=O)Nc1nc2ccc(Oc3ccc(NC(=O)Nc4cc(C(F)(F)F)ccc4F)cc3)cc2n1C.Cl [GW692089] | 0
3 | Fc1ccc(-c2ncn(C3CCNCC3)c2-c2ccnc(Oc3ccc(-c4ccccc4)cc3)n2)cc1 [SB-245391] | 24
4 | O=C(Nc1n[nH]c2nc(-c3ccc(O)cc3)ccc12)C1CC1 [SB-710363] | 0
5 | c1ccc(-c2n[nH]cc2Nc2ccnc3ccccc23)nc1 [GW694077] | 0
6 | O=C(Nc1cccc(-c2nn3ccccc3c2-c2ccnc(Nc3cccc(F)c3)n2)c1)c1c(F)ccc(F)c1Cl [GSK357952] | 0
7 | Nc1ncc(-c2ccc3nccc(-c4ccncc4)c3c2)cc1S(=O)(=O)N1CCOCC1 [GSK1627798] | 0
8 | COc1ccc(Nc2nccc(NCCNC(=O)c3cc4ccccc4s3)n2)cc1 [GSK1379896] | 0
9 | CN(c1ccc(NC(=O)Nc2cc(C(F)(F)F)ccc2F)cc1)c1ccnc(Nc2ccc(S(N)(=O)=O)cc2)n1 [GW809893] | 27
10 | COc1ccc(CNC(=O)NC2CCN(c3ccnc(Nc4ccc(F)cc4)n3)CC2)cc1 [GSK1379788] | 4
11 | Cc1ccc(S(=O)(=O)Nc2ccc(Nc3nccc(Nc4cccc5[nH]ncc45)n3)cc2)cc1 [GSK581271] | 0
12 | COc1cccc(NC(=O)NC2CCN(c3ccnc(Nc4cc(OC)c(OC)c(OC)c4)n3)C2)c1 (stereo not shown) [GSK1379763] | 0
13 | CC(C)c1nc(-c2cccc(NS(=O)(=O)c3c(F)cccc3F)c2F)c(-c2ccnc(Nc3ccc(N4CCOCC4)nc3)n2)s1 [GSK2008607] | 0
14 | CN1CCN(CCCNc2nccc(-c3c(-c4ccc(F)cc4)nn4cc(C(F)(F)F)ccc34)n2)CC1 [GW621581] | 0
15 | CCn1c(-c2nonc2N)nc2c(C#CC(C)(C)O)nc(OC[C@H](N)c3ccccc3)cc21 [GSK943949] | 0
16 | Cl.c1ccc(-c2ccc3c(Nc4ccc5[nH]ncc5c4)ccnc3c2)nc1 [GW440137] | 24
17 | COc1cccc(-c2ccc3c(NC(=O)C4CC4)n[nH]c3n2)c1 [SB-710903] | 48
18 | CCCCc1nn2ncccc2c1-c1ccnc(Nc2ccc(N3CCN(C)CC3)cc2)n1 [GW684941] | 0
19 | CC(C)(C)c1ccc2nccc(Nc3cccc(O)c3)c2c1 [GW856795] | 42

Row | SMILES | %Inh [%]
20 | COc1cc(Nc2nccc(-c3c(-c4cccc(NC(=O)c5c(F)cccc5F)c4)nn4ccccc34)n2)cc(OC)c1OC [GSK323521] | 0
21 | COc1cccc(C(=O)Nc2cccc(Oc3ccc4nc(NC(=O)C5CC5)cn4n3)c2)c1 | 0
22 | CCc1ccc(-c2ccc3c(c2)-c2c(cnn2C)S(=O)(=O)N3C)cc1 | 0
23 | Cn1cc(-c2ccc3c(c2)CCN3C(=O)Cc2cccc(F)c2)c2c(N)ncnc21 [GSK2603358] | 55
24 | COc1cc2c(cc1OCCN1CCNCC1)ncc1c3ccc(C#N)cc3[nH]c21 | 28
25 | COc1cc(Nc2ncc3c(C)nc(-c4cc5ccccc5[nH]4)n3n2)cc(OC)c1OC [GW869516] | 0
26 | CC(=O)Nc1nc2cnc(Nc3cc(NC(=O)c4cccc(C5(C#N)CC5)c4Cl)ccc3C)nc2s1 | 0
27 | CCn1c(-c2nonc2N)nc2c(C#CC(C)(C)O)ncc(OCCCCN)c21.O=C(O)C(F)(F)F.O=C(O)C(F)(F)F [GSK507274] | 0
28 | Oc1cc(Nc2ccnc3cc(I)ccc23)ccc1F [GW552771] | 0
29 | Nc1n[nH]c2cnc(-c3ccccc3)cc12 [SB-642124] | 0
30 | C[C@@H]1CC[C@@H](C(=O)Nc2ccccc2)CN1c1cc(-c2ccc3c(N)n[nH]c3c2)nc(N)n1 [GSK2286062] | 0
31 | Cc1ccc(C(=O)N2CC[C@@H](O)C2)cc1-n1c(C)cc(OCc2ccc(F)cc2F)c(Br)c1=O | 0
32 | Nc1ncc(-c2cccnc2)c2scc(-c3ccc4c(c3)CCN4C(=O)Cc3ccccc3)c12 [GSK683281] | 0
33 | C[C@@H](Oc1cc(-n2cnc3cc(-c4ccnc(NCCS(C)(=O)=O)c4)ccc32)sc1C(N)=O)c1ccccc1Cl [GSK907232] | 0
34 | Cc1ccc(F)c(C(=O)Nc2cccc(-c3nn4ccccc4c3-c3ccnc(Nc4cccc(F)c4)n3)c2)c1F [GSK361061] | 0
35 | Cl.NC(=O)c1cccc(Nc2nccc(Nc3ccc(Oc4c(Cl)cccc4Cl)c(Cl)c3)n2)c1 [GW659009] | 0
36 | CN(C)S(=O)(=O)c1cc(-c2ccc3nccc(-c4cccc(S(N)(=O)=O)c4)c3c2)cnc1N [GSK1669921] | 4
37 | NCCCC(NC(=O)c1cc(Br)c(-c2ccnc3[nH]ccc23)s1)c1ccccc1.O=C(O)C(F)(F)F.O=C(O)C(F)(F)F (stereo not shown) [GSK1287544] | 0
